Measured values: PubChem BioAssay (NCATS)
Records with an inconclusive call do not appear. Where a call stands in place of a potency, no number is given. Calls of active or inactive are those of the source. Calls follow the shape of the dose curve; as a rule, active = well fitted inhibition curve with a large enough effect; inconclusive = small, poorly fitted or top-dose-only effect; inactive = no such curve, though single readings can be large or run the other way.

Experiments:
[1] = target: Retinal dehydrogenase 2 (Homo sapiens) (UniProt O94788); experiment: qHTS for Inhibitors of the Aldehyde Dehydrogenase Family (ALDH1A2) Confirmation screens (AID 2061314); conditions: ALDH1A2 enzyme inhibition qHTS confirmation; series mostly up to 45.9 µM; also: nearly all actives have a fitted effect of over 65% in size; also: potency is read from the fitted curve at half-maximal effect
[2] = target: Retinaldehyde dehydrogenase 3 (Homo sapiens) (UniProt P47895); experiment: qHTS for Inhibitors of the Aldehyde Dehydrogenase Family (ALDH1A3) Primary screen (AID 2061315); conditions: ALDH inhibition qHTS; series mostly up to 56 µM
[3] = target: Aldehyde dehydrogenase 1A1 (Homo sapiens) (UniProt P00352); experiment: qHTS for Inhibitors of the Aldehyde Dehydrogenase Family (ALDH1A1) Confirmatory screens (AID 2061316); conditions: ALDH inhibition qHTS; series mostly up to 47.3 µM; also: potency is read from the fitted curve at half-maximal effect; nearly all actives have a fitted effect of over 65% in size

Row | SMILES | Potency [1] | Potency [2] | Potency [3]
1 | O=c1c2nc(OCc3ccc(F)cc3)ccc2ncn1C1CC1 | inactive | – | –
2 | CC(=O)Nc1sc2c(c1-c1nc3ccccc3s1)CCN(C1COC1)C2 | 14.2 µM (active) | inactive | 4 µM (active)
3 | NC(=O)C1CCN(c2ncnc(-c3ccc4c(c3)OCCCO4)n2)CC1 | – | inactive | –
4 | CC(C)(C)OC(=O)N[C@@H](Cc1ccc(O[S+](=O)([O-])c2cccc3cnccc23)cc1)C(=O)N1CCN(Cc2ccccc2)CC1 | – | inactive | –
5 | CC(=O)c1ccc(-c2ccc3ncnc(NCc4ccc(C)o4)c3c2)o1 | – | inactive | –
6 | Cc1ccc(C#Cc2cc(-c3nn(-c4nc(C(=O)O)cs4)c(CC4CC4)c3Cc3ccc(S(N)(=O)=O)c(F)c3)ccc2F)o1 | – | inactive | –
7 | O=C(N1Cc2ccc(Nc3nn4c(=O)c5ccccc5nc4s3)cc2C1)C(F)(F)F | – | inactive | –
8 | Cc1csc(CNc2ncnc3ccc(-c4ccc(C(C)O)o4)cc23)n1 (centres undefined) | 5.65 µM (active) | inactive | 11.3 µM (active)
9 | O=C(Nc1ccc(-c2nc3ccccc3[nH]2)cc1)c1ccc2ncsc2c1 | – | inactive | –
10 | Cn1nnnc1Sc1ncnc2scc(I)c12 | inactive | inactive | 25.2 µM (active)
11 | COc1ccc2c(=O)n3nc(Nc4ccc5c(c4)CCC5)sc3nc2c1 | – | inactive | –
12 | Cc1ccc(NS(=O)(=O)c2cc3c(cc2C)NC(=O)CO3)cc1C | – | inactive | –
13 | Cc1ccc(CN(C)c2ncnc3ccc(-c4ccc(CO)o4)cc23)o1 | 11.3 µM (active) | inactive | 2.52 µM (active)
14 | O=C1CCCC2=C1C(c1ccccc1I)N=C(Nc1nc3ccccc3o1)N2 (centres undefined) | – | inactive | –
15 | CN1CCN(c2ccc(CNc3nn4c(=O)c5ccccc5nc4s3)cc2)CC1 | – | inactive | –
16 | CCOc1ccc(C(=O)N2CCN(Cc3cc(=O)n4nc(-c5cccc(OC)c5)sc4n3)CC2)cc1 | inactive | – | 6.47 µM (active)
17 | O=C(O)C1NCc2[nH]cnc2C1c1ccccc1 (centres undefined) | 4 µM (active) | inactive | 11.3 µM (active)
18 | O=C(c1ccccc1O)N(Cc1ccco1)Cc1cccs1 | 22.5 µM (active) | inactive | 11.3 µM (active)
19 | Cc1cccc(N2CCN(C(=S)Nc3cc(C)ccn3)CC2)c1 | – | inactive | –
20 | COc1cc2c(cc1OC)CN(C(=O)/C=C/c1c(-c3ccccc3)n(C)c3ncccc13)CC2 | – | inactive | –
21 | N#Cc1c(-c2cccs2)no[n+]1[O-] | – | inactive | –

Row | SMILES | Potency [1] | Potency [2] | Potency [3]
22 | COc1ccc(C2c3ccc4ccccc4c3Oc3ncn(CCN4CCOCC4)c(=N)c32)cc1OC (centres undefined) | – | inactive | –
23 | COc1ccc(Cn2c(C)nnc2-c2cnn(C)c2N)cc1OC | – | inactive | –
24 | CCOC(=O)c1c(-c2ccc(C)o2)csc1NC(=O)CSc1nnnn1-c1ccccc1 | 5.04 µM (active) | inactive | 0.4 µM (active)
25 | Nc1c(-c2ccccc2)cc[nH]c1=O | 0.159 µM (active) | inactive | –
26 | OCc1ccc(-c2ccc3ncnc(NCc4nccs4)c3c2)o1 | 14.2 µM (active) | inactive | 4 µM (active)
27 | CSC(Cc1ccc(Cl)cc1)C(=O)Nc1ccc(Cl)cc1C(=O)O (centres undefined) | – | inactive | –
28 | CC(C)c1ccc(-n2ncc3c(=O)n(CC(=O)Nc4cc(F)ccc4Cl)cnc32)cc1 | – | inactive | –
29 | Cc1ccc(NS(=O)(=O)c2ccc(-c3ccccc3)cc2)cc1C | – | inactive | –
30 | O=S1(=O)N=C(Sc2cccc3cccnc23)c2ccccc21 | inactive | inactive | 15.9 µM (active)
31 | O=C1COc2cc([S+](=O)([O-])Nc3ccc(Cl)c(Cl)c3)c(Cl)cc2N1 | 14.2 µM (active) | inactive | –
32 | O=C(Nc1ccc(-c2nc3ccccc3[nH]2)cc1)c1ccc(-c2ccccc2)cc1 | – | inactive | –
33 | COc1ccc(CC(NC(C)=O)C(=O)O)cc1 (centres undefined) | – | inactive | –
34 | O=C1c2ccccc2C(=O)N1c1ccc2ccccc2n1 | – | inactive | –
35 | Cc1c(C(=O)OCc2ccco2)[nH]c2c1C(=O)CC(c1ccco1)C2 (centres undefined) | 3.18 µM (active) | inactive | 1.42 µM (active)
36 | O=C(OCC#CCNc1nnc(-c2cccc3ccccc23)o1)c1cccs1 | – | inactive | –
37 | c1csc(CNc2ncnc3cc(-c4ccc5c(c4)OCO5)ccc23)c1 | – | inactive | –
38 | CN(C)C(=O)c1ccc(-c2cc[nH]c(=O)c2N)cc1 | 0.4 µM (active) | inactive | –
39 | O=[N+]([O-])c1cc(C(F)(F)F)ccc1N1CCN(C(=S)Nc2cc(Cl)ccn2)CC1 | 14.2 µM (active) | inactive | 5.04 µM (active)
40 | Cc1ccnc(NC(=S)N2CCN(c3ccccc3C(F)(F)F)CC2)c1 | – | inactive | –
41 | Cc1ccc(-c2nc3ccccc3s2)cc1NC(=O)c1ccc(-c2cccc(Cl)c2)o1 | 22.5 µM (active) | inactive | 8.96 µM (active)
